# Entries with a potency or affinity are not part of this list. Calls of active or inactive are those of the source.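 Rule for the calls: active = cell-killing curve whose half-maximal dose falls at or below double the top accepted dose; inconclusive = flat fit with drops of 30 to 70%, or poor fit; inactive = the rest, including signal rises.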
# Assay: viability loss in mouse NIH3T3 cells – cell-based, CellTiter-Glo luminescence, dry powder, cytotoxicity control for PglD inhibitor project, dose response (AID 652044)
# Settings: CellTiter-Glo ATP luminescence, 48 h; series mostly up to 26 µM
row,SMILES,outcome
1,O=C(C[C@@H]1CC[C@@H]2[C@H](COC[C@@H](O)CN2Cc2ccc(F)cc2)O1)N1CCc2ccccc2C1,inactive
2,Cc1noc(C)c1NC(=O)Nc1cccc2c1O[C@H](CN(C)C(=O)Nc1cccc3ccccc13)[C@@H](C)CN([C@H](C)CO)C2=O,inactive
3,COCC#Cc1cnc2c(c1)C(=O)N([C@@H](C)CO)C[C@H](C)[C@@H](CN(C)C(=O)C1CCC1)O2,inactive
4,CO[C@@H]1CN(C)C(=O)c2ccc(NS(C)(=O)=O)cc2OC[C@@H](C)N(C(=O)C2CCOCC2)C[C@H]1C,inactive
5,CCC(=O)Nc1ccc2c(c1)OC[C@@H](C)N(Cc1ccccn1)C[C@@H](C)[C@H](OC)CN(C)C2=O,inactive
6,CC(=O)N[C@H]1CC[C@H](CC(=O)NCc2ccc(Cl)cc2)O[C@H]1CO,inactive
7,O=C(N[C@H]1C=C[C@@H](CC(=O)N2CCCCC2)O[C@H]1CO)c1ccc2c(c1)OCO2,inactive
8,O=C(C[C@@H]1C[C@@H]2c3cc(NC(=O)NC4CCCCC4)ccc3O[C@@H]2[C@@H](CO)O1)NCc1cccnc1,inactive
9,CC=Cc1ccc2n(c1=O)C[C@@H]1[C@@H](CO)[C@H](C(=O)NCCOC)[C@H]2N1Cc1nccs1 (mixture of isomers),inactive
10,C[C@H]1CN([C@@H](C)CO)C(=O)c2cccc(NC(=O)Nc3ccccc3)c2O[C@H]1CN(C)C,inactive
11,C/C=C/c1cnc2c(c1)C(=O)N([C@@H](C)CO)C[C@H](C)[C@@H](CN(C)C(=O)c1cccnc1)O2,inactive
12,CO[C@H]1CN(C)C(=O)c2cc(NC(C)=O)ccc2OC[C@@H](C)NC[C@@H]1C,inactive

# Reference: PubChem BioAssay AID652044 (Broad Institute, 2013)
